Compound activity as filed in PubChem.
Compounds with a hit are over-represented: about 19% of the library has one in this group of screens.
TDP1 cell noCPT – qHTS for Inhibitors of human tyrosyl-DNA phosphodiesterase 1 (TDP1): qHTS in cells in absence of CPT. DT40 Tdp1-/- hTDP1 cells, no CPT, ATP luminescence, 48 h. Potency, µM (highest dose often 46.2 µM), without a hit: at the top dose activity change, negative = growth inhibition, hits mostly inhibitors. 15% of 420,000 active. AID 686978, 2013; also: potency is read from the fitted curve at half-maximal effect; nearly all actives have a fitted effect of over 55% in size
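A cellular qHTS used chicken DT40 cells lacking endogenous Tdp1 but carrying stably transfected human TDP1. Compounds were applied without camptothecin, and cell growth kinetics were judged by ATP-dependent luminescence after ≥48 hr.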
DT40 TDP1 CPT – qHTS for Inhibitors of human tyrosyl-DNA phosphodiesterase 1 (TDP1): qHTS in cells in presence of CPT; chicken DT40 Tdp1-/-;hTDP1 cells + 20 nM CPT, ATP luminescence, 48 h; 12% of 420,000 active; Potency, µM (titrated, usually from 46.2 µM), for inactives: at the top dose activity change, negative = growth inhibition, actives largely listed as inhibitors; AID 686979, 2013; also: potency is read from the fitted curve at half-maximal effect; nearly all actives have a fitted effect of over 55% in size
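Cell growth measured by CellTiter-Glo luminescence after a minimum 48 h, 37 C compound exposure with 20 nM CPT in Tdp1-knockout DT40 cells stably expressing hTDP1, seeded 400/well; qHTS titration format.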
HT1080 IDH1KD tx – qHTS for induction of synthetic lethality in tumor cells producing 2HG: qHTS for the HT-1080-IDH1KD cell line | 2% of 360,000 active | Potency, µM (top dose mostly 46.1 µM), for inactives: top-dose activity, negative = toxicity, actives largely listed as cytotoxic | AID 686971, 2013 | HT-1080 IDH1 knockdown viability, ATP luminescence, 48 h;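 also: potency is read from the fitted curve at half-maximal effect; 0% = DMSO wells and -100% = cell-free medium wells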
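In this qHTS, HT-1080 cells depleted of IDH1 are exposed for 48 h at 37 °C to compound titrations. Toxicity is scored from CellTiter-Glo luminescence, with DMSO as full viability and medium alone as none.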
IL-1B inflam inh – qHTS for Inhibitors of Inflammasome Signaling: IL-1-beta AlphaLISA Primary Screen; THP-1 LPS/ATP IL-1B secretion, AlphaLISA, 16 h; hits give low values; activity change, % at 57.5 µM; 4.7% of 360,000 active; AID 743279, 2014; in the data active = activity change below about -50%; inconclusive = mostly about -30% to -49%
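Secreted IL-1B measured by AlphaLISA bead assay after 16 h compound exposure of THP-1 cells; compounds (final up to 57.5 uM) added 1 h before LPS (250 ng/mL) and ATP (1.25 mM) stimulation; lower signal means less secretion.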
HT1080-NT tox – qHTS for induction of synthetic lethality in tumor cells producing 2HG: qHTS for the HT-1080-NT fibrosarcoma cell line | HT-1080-NT fibrosarcoma viability, CellTiter-Glo ATP luminescence, 48 h | Potency, µM (top dose mostly 46.1 µM), for inactives: top-dose activity, negative = less viability, hits mostly cytotoxic | 1.6% of 360,000 active;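 also: NT is the 2HG producing partner of a matched IDH1 knockdown line; potency is read from the fitted curve at half-maximal effect; 0% = DMSO-treated cells and -100% = media-only wells without cells; nearly all actives have a fitted effect of over 55% in size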
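A 48-hour cytotoxicity screen used HT-1080-NT cells plated 2 hours before compound delivery. ATP-based CellTiter-Glo luminescence measured viability, normalized to DMSO and no-cell controls.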
Starred values were filed as active, the others as inactive; ? = inconclusive; · = no result given; [ ] = dose if it differs, or a comment. Unless noted, calls follow the shape of the dose curve; as a rule, active = well fitted curve in the direction sought with a large enough effect; inconclusive = small, poorly fitted or top-dose-only effect, or another doubt; inactive = no such curve, though single readings can be large; an effect the other way counts as inactive or inconclusive. Unless noted, % is scaled to controls: 0 for no effect and ±100 for the full control effect.

SMILES | TDP1 cell noCPT | DT40 TDP1 CPT | HT1080 IDH1KD tx | IL-1B inflam inh | HT1080-NT tox
CN(c1cccc(NC(=O)CN(c2ccc(Cl)c(Cl)c2)S(=O)(=O)c2ccccc2)c1)S(C)(=O)=O | 20.6µM* | ? | -29.4% | 0.0 | -21.5%
Cc1ccc(-c2csc(NC(=O)CCNC(=O)c3ccccc3Cl)n2)cc1 | ? | ? | -18.4% | -53.4* | -9.7%
Cc1cc(OCc2nc(-c3ccncc3)no2)cc(C)c1Cl | -8.2% | 11.4% | -2.1% | -5.2 | 3.8%
O=C1/C(=C\c2ccc(O)c(O)c2)N=C2CCCCCN12 | ? | 23.1µM* | -21.5% | 37.6 | -16.6%
CCC[C@H](CN[C@@H](CNC)[C@H](C)O)NCCc1ccc(OC)cc1 | -0.6% | -7.1% | -0.1% | -10.3 | -17.6%
O=C(C1CCC1)N1CCCc2cc(S(=O)(=O)N3CCN(c4ccccc4)CC3)ccc21 | ? | 18.4µM* | 0.0% | -2.8 | -0.2%
COCCCn1c(SCC(=O)Nc2ccc(C)cc2)nc2ccccc2c1=O | ? | 1.1% | -20.0% | 0.0 | -18.2%
O=C(CSc1nc(Cc2ccccc2)nc2ccccc12)c1ccc2c(c1)OCCO2 | 23.1µM* | 16.4µM* | -23.9% | -10.6 | ?
COc1ccccc1CCc1nnc(CCC(=O)NCCC2CCCCO2)o1 (stereo not given) | -28.4% | -24.6% | 5.1% | -0.2 | 5.6%
CC1CC(C)CN(S(=O)(=O)c2cc3c4c(c2)CCC(=O)N4CCC3)C1 (stereo not given) | 18.4µM* | ? | -1.1% | -4.8 | 1.2%
Cc1ccc2c(c1)-c1c(cnn1CC(=O)Nc1ccccc1N1CCN(C)CC1)CO2 | ? | ? | -22.6% | -24.5 | -13.8%
Cc1ccccc1NC(=S)NCc1cccs1 | ? | -6.4% | 8.5% | 8.3 | 10.3%
O=C(NCc1ccccc1)C(C1CC1)n1c(CSCCOc2ccccc2)nc2ccccc21 (stereo not given) | 16.4µM* | ? | ? | -15.8 | ?
CCc1ccccc1NC(=O)C(C)n1nc(-c2ccc(C)c(C)c2)ccc1=O (stereo not given) | ? | 23.1µM* | · | · | ·
Cc1ccc(S(=O)(=O)N2CCC(=O)N([C@H](COCc3cccc(Cl)c3)Cc3ccccc3)CC2)cc1 | 20.6µM* | ? | -9.4% | 28.0 | -6.3%
CCn1c(SCC(=O)Nc2cc(C(C)(C)C)nn2-c2ccccc2)nnc1-c1cccs1 | ? | -29.1% | -8.0% | -83.4* | -4.4%
CSCCC(NC(=O)c1ccc(Cl)cc1Cl)C(=O)NCC(c1cccs1)N(C)C (stereo not given) | -23.4% | -15.9% | 2.3% | 0.0 | 3.2%[9.24 µM]
CCOC(=O)/C(=N/Nc1ccccc1)Sc1nnnn1-c1ccc(C)cc1 | -7.3% | -12.0% | -28.9% | 14.7 | -1.1%
Clc1ccc(OCCCn2ccnc2)c(Br)c1 | ? | ? | 10.6% | 0.0 | 0.4%
Cc1c(Cl)cccc1NC(=O)Nc1cc(C(C)(C)C)on1 | 14.6µM* | ? | -1.6% | -7.6 | 22.9%
Cc1ccc(NC(=O)c2c(C)oc3ccc(O)c(CN4CCCCCC4)c23)c(C)c1 | 6.51µM* | 9.2µM* | · | · | ·
COc1cc(OC)c2c(-c3ccccc3)cc(=O)oc2c1C(CCN1CCCCC1)c1ccc(N(C)C)cc1 (stereo not given) | 14.6µM* | 10.3µM* | -29.2% | -18.1 | -20.9%
O=S(=O)(NCCSc1ccccn1)c1ccc(Br)cc1 | -17.3% | -8.9% | 11.0% | -14.5 | -1.5%
O=C(O)CNC(=O)CC1S/C(=N/N=C/c2ccccc2O)NC1=O (stereo not given) | 16.4µM* | 20.6µM* | -2.0% | 4.4 | -0.5%
Fc1ccccc1/C=N/n1cc(-c2ccccc2)[nH]c1=S | 8.2µM* | 14.6µM* | 14.5% | 5.1 | -9.6%
SMILES | TDP1 cell noCPT | DT40 TDP1 CPT | HT1080 IDH1KD tx | IL-1B inflam inh | HT1080-NT tox
O=C1C2C(c3cccc(/C=C/c4ccccc4)c3)CC=CC2C(c2ccc3ccccc3c2)N1Cc1ccccc1 (stereo not given) | 16.4µM* | ? | 10.7% | 15.5 | 5.3%
CC(=O)Nc1cc(-c2ccccc2)cn2c(-c3ccc(F)cc3)cnc12 | ? | ? | 4.0% | ? | -0.6%
CCCN1CCC(=O)N([C@H](CSc2ccc(C)cc2)c2ccccc2)CC1 | 8.2µM* | 16.4µM* | -4.4% | -29.7 | -1.7%
CC(=O)Nc1cc(C(=O)N2CCN(C)CC2)ccc1Sc1ccc(C)cc1 | -10.6% | -1.0% | -4.8% | -7.2 | 8.4%
COc1ccc(OC)c(NC(=O)N2CCC3(CC2)Oc2ccccc2C(=O)N3Cc2ccccc2F)c1 | 14.6µM* | ? | · | · | ·
CC(C)CCn1c(Sc2nc3ccccc3s2)nc2c1c(=O)[nH]c(=O)n2C | 16.4µM* | ? | -11.1% | -16.2 | -19.9%
Cc1cc(C(C)(C)C)oc1C(=O)N(CC(=O)NC1CCCC1)Cc1ccc(F)cc1 | ? | 20.6µM* | -10.1% | 15.5 | 6.1%
CCc1cc2c(=O)c(-c3nc4ccccc4n3C)c(C)oc2c(CN2CCCCC2)c1O | ? | 25.9µM* | -4.6% | 0.0 | 0.0%
Cc1cccc(OCc2nnc(SCC(=O)O)n2-c2ccccc2)c1 | -0.5% | -2.0% | -6.4% | -26.4 | -6.0%
COc1ccc(C(=O)C[C@@H]2OC[C@H](C)N2S(=O)(=O)c2ccc(C)cc2)cc1OC | 18.4µM* | ? | -5.1% | 2.5 | -0.1%
CC1CCCCN1C(=O)c1ccc(NC(=O)c2ccccc2Cl)cc1 (stereo not given) | -29.2% | -0.4% | 6.0% | ? | 3.2%
Cc1c(NC(=O)c2cccc(NC(=O)COc3ccc(C#N)cc3)c2)c(=O)n(-c2ccccc2)n1C | -46.9% | -9.4% | 5.0% | -4.8 | -0.2%
Clc1ccc(-c2nnc3n2-c2ccccc2SC3)cc1 | ? | -0.5% | -6.7% | 8.6 | -3.9%
O=C(O)CC1CCC1CC(=O)O (stereo not given) | -1.5% | 5.7% | 5.2% | 23.8 | -2.1%
Cc1cc(Br)c(NC(=O)COC(=O)C2CCCCC2)c(Br)c1 | 6.1% | 3.6% | 4.5% | 0.0 | 10.8%
Cc1cc(OCC(=O)O/N=C(\N)c2ccccc2)ccc1Br | 12.7% | 12.6% | 28.6% | -11.7 | ?
COc1ccc(OC)c(CN2CCCC(C(=O)N3CCCCC3)C2)c1 (stereo not given) | -28.2% | -41.0% | 8.0% | 11.4 | 1.9%
Brc1ccc2nc(-c3ccccc3)c(Nc3ccc4c(c3)OCO4)n2c1 | -18.3% | -19.2% | · | · | ·
CCC1(c2ccc(Cl)cc2)NC(=O)N(CC(=O)NC2CCCCCC2)C1=O (stereo not given) | 23.1µM* | ? | -10.1% | -29.6 | 1.3%
Cc1oc(-c2cc(F)ccc2F)nc1CN1CCN(c2cnccn2)CC1 | -26.1% | -11.7% | 11.0% | 4.9 | 8.2%
Cc1ccc(S(=O)(=O)Nc2ccc3c(c2)nc(CCN2CCN(c4ccccn4)CC2)n3C)cc1 | -10.4% | ? | -25.3% | -13.3 | -3.6%
